# Reference: PubChem BioAssay (NCATS)
# Results filed as inconclusive are left out. A call without a number means that no potency is given here. Activity calls are given as the source filed them. Unless noted, the call rests on the fitted dose curve.
# Tests used:
# [1] = target: Glucocorticoid receptor (Homo sapiens) (UniProt P04150); test: qHTS assay for small molecule agonists of glucocorticoid receptor signaling (AID 588532; active means well fitted curve in the direction sought with a large enough effect in the signal ratio, with a control signal flat; the % refers to the signal ratio); conditions: HeLa MMTV-bla, beta-lactamase ratio, agonist, 18 h; stronger effect = higher value; percent of dexamethasone control, DMSO zero
# Sequence of Glucocorticoid receptor (Homo sapiens) (P04150 whole entry, looked up): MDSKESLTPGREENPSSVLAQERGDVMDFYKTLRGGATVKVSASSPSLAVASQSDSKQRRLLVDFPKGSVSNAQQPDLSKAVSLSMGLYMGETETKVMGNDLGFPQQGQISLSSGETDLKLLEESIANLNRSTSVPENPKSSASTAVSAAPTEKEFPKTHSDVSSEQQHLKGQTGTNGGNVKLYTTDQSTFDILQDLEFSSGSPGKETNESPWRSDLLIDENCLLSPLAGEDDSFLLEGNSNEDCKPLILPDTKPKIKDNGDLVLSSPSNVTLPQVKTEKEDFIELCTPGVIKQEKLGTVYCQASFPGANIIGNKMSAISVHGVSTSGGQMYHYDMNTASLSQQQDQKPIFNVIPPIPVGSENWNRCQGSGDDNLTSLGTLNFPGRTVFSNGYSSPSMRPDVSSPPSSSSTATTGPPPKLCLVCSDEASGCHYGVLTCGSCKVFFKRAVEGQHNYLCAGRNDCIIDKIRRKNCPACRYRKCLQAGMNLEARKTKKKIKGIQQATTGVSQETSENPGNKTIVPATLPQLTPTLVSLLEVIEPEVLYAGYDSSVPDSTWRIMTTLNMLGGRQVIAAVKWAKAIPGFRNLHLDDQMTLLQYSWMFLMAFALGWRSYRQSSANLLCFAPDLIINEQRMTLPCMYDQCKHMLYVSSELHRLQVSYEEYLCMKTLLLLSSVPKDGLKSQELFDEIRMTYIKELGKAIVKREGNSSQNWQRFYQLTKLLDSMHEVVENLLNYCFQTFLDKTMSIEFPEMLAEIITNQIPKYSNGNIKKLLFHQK
# Method in brief: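 MMTV-bla HeLa, beta-lactamase reporter; medium with 1% charcoal/dextran-stripped FBS; cpds up to 92 uM, 18 h, 37 C; CCF4 readout 460/530 nm; Hill fit → EC50, efficacy vs 0.1 uM dexamethasone = 100%.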
# [2] = target: Glucocorticoid receptor (Homo sapiens) (UniProt P04150); test: qHTS assay for small molecule antagonists of glucocorticoid receptor signaling (AID 588533; active means well fitted inhibition curve with a large enough effect in the signal ratio, with a control signal flat, not every such curve was filed as active; the % refers to the signal ratio;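 further: cells stimulated with 2 nM dexamethasone as agonist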); conditions: HeLa MMTV-bla, GRE beta-lactamase ratio, antagonist mode, 18 h; series mostly up to 76.8 µM
# Method in brief: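 Antagonist-mode qHTS: compound titrations added to GRE-bla HeLa cells, then dexamethasone 2 nM final; 18 h, 37 C. CCF4 FRET fluorescence normalized to dexamethasone and DMSO; IC50 from Hill fit.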
# [3] = qHTS assay for small molecule antagonists of peroxisome proliferator-activated receptor delta signaling (AID 588535; active means well fitted inhibition curve with a large enough effect in the signal ratio, with a control signal flat, not every such curve was filed as active; the % refers to the signal ratio;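 on max response: cells co-treated with a PPAR-delta agonist as stimulator during compound exposure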); conditions: HEK293T PPARd-UAS-bla, beta-lactamase FRET ratio, 18 h; 460 nm channel
# Method in brief: (§1)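 Compounds tested in titration on PPAR-delta-UAS-bla HEK293T cells grown in charcoal/dextran-stripped serum (2%); beta-lactamase activity read via CCF4 emission at 460 and 530 nm.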
# [4] = target: Peroxisome proliferator-activated receptor delta (Homo sapiens) (UniProt Q03181); test: as above; conditions: HEK293T PPARd-UAS-bla, beta-lactamase FRET ratio, 18 h; series mostly up to 76.7 µM
# Sequence of Peroxisome proliferator-activated receptor delta (Homo sapiens) (Q03181 whole entry, looked up): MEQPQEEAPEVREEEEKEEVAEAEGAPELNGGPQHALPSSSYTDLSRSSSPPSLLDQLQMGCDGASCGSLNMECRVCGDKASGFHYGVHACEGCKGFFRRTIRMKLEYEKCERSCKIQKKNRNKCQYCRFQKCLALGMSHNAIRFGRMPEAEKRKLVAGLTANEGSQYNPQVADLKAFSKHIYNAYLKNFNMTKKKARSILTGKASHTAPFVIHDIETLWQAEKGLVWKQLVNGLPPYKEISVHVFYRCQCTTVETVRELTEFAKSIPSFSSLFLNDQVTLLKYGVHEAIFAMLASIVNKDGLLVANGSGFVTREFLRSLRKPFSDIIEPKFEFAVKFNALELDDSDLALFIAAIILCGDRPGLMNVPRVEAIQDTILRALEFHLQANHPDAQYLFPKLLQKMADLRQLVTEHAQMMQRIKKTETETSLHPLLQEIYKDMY
# Method in brief: as §1
# [5] = target: Peroxisome proliferator-activated receptor gamma (Homo sapiens) (UniProt P37231); test: qHTS assay for small molecule agonists of peroxisome proliferator-activated receptor gamma signaling (AID 588536; active means well fitted curve in the direction sought with a large enough effect in the signal ratio, with a control signal flat, not every such curve was filed as active; the % refers to the signal ratio); conditions: HEK293 PPARg-UAS-bla, beta-lactamase ratio, 16 h, percent of rosiglitazone response, DMSO as zero; series mostly up to 76.7 µM
# Sequence of Peroxisome proliferator-activated receptor gamma (Homo sapiens) (P37231 whole entry, looked up): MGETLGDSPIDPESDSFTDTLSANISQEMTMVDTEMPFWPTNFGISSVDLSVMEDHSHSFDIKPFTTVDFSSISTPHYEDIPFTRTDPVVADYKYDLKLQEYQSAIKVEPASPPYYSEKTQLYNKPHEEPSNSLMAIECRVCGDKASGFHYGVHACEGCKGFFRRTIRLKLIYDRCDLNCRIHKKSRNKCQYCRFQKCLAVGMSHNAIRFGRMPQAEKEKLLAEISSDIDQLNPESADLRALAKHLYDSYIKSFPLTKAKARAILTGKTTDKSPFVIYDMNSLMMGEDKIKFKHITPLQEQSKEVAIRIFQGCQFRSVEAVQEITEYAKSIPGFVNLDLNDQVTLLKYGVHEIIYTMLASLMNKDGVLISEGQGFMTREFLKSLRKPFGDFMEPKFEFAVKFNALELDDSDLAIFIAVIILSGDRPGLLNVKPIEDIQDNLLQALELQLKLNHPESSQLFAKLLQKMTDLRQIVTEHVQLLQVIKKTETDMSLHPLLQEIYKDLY
# Method in brief: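 Compound treatment: 16 h, 37 C, HEK293 GeneBLAzer cells. Detection: CCF4, 2 h RT. Values: Hill-fit EC50, efficacy as % of 2 uM rosiglitazone.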
# [6] = target: Vitamin D3 receptor (Homo sapiens) (UniProt P11473); test: qHTS assay for small molecule antagonists of vitamin D receptor signaling (AID 588541); conditions: HEK293T VDR-UAS-bla, beta-lactamase ratio, antagonist mode; series mostly up to 76.7 µM;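 further: receptor activated by calcitriol during compound treatment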
# Sequence of Vitamin D3 receptor (Homo sapiens) (P11473 whole entry, looked up): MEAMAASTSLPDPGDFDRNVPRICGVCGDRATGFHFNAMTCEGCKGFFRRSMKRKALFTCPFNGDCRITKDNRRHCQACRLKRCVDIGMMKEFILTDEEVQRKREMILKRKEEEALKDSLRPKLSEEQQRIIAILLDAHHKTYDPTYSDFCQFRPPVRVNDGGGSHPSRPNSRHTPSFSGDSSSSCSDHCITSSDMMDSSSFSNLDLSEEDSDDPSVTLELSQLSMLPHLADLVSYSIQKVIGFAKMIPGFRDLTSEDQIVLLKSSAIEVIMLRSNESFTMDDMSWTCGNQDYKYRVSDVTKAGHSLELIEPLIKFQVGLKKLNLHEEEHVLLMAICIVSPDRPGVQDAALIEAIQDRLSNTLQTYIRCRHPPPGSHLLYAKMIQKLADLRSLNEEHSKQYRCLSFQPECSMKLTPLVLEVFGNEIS
# Method in brief: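 VDR-UAS-bla HEK293T cells (2000/well, 2% charcoal-stripped FBS) were treated with titrated compounds plus 1-alpha,25-dihydroxyvitamin D3 (50 nM or 3 nM final) for 16 h at 37 C. CCF4 beta-lactamase fluorescence was read; Hill fits gave IC50.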
# [7] = target: Vitamin D3 receptor (Homo sapiens) (UniProt P11473); test: qHTS assay for small molecule agonists of vitamin D receptor signaling (AID 588543); conditions: HEK293T VDR-UAS-bla, beta-lactamase ratio, 16 h; series mostly up to 76.8 µM
# Method in brief: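 VDR-UAS-bla HEK293T cells, 2000/well, 2% charcoal-stripped FBS; compound titration 16 h at 37 C; CCF4 beta-lactamase ratio read. Normalized to 50 nM 1-alpha,25-dihydroxyvitamin D3 (100%) and DMSO; Hill fit gives EC50, efficacy.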
# [8] = qHTS assay for small molecule agonists of retinoid X receptor alpha signaling (AID 588544); conditions: HEK293T RXRa-UAS-bla, beta-lactamase reporter, 18 h; 530 nm emission
# [9] = target: Retinoic acid receptor RXR-alpha (Homo sapiens) (UniProt P19793); test: as above; conditions: HEK293T RXRa-UAS-bla, beta-lactamase reporter, 18 h; series mostly up to 76.7 µM
# Sequence of Retinoic acid receptor RXR-alpha (Homo sapiens) (P19793 whole entry, looked up): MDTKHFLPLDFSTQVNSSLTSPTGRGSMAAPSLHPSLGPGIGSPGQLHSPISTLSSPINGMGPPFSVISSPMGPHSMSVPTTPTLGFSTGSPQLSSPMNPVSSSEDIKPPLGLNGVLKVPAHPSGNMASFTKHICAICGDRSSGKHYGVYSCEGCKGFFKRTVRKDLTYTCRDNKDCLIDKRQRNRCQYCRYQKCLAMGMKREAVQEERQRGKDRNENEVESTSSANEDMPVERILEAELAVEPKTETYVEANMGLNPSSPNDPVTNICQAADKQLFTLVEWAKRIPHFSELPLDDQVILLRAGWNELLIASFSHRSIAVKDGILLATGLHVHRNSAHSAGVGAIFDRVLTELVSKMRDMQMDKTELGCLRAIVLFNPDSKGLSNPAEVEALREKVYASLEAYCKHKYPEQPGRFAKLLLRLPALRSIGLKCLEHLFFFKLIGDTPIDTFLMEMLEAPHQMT
# [10] = target: Thyroid hormone receptor beta (Homo sapiens) (UniProt P10828); test: qHTS assay for small molecule agonists of thyroid hormone receptor beta signaling (AID 588545); conditions: TR-UAS-bla GripTite HEK 293, beta-lactamase ratio, agonist mode, 18 h, percent of T3 response, DMSO as zero; series mostly up to 76.7 µM
# Sequence of Thyroid hormone receptor beta (Homo sapiens) (P10828 whole entry, looked up): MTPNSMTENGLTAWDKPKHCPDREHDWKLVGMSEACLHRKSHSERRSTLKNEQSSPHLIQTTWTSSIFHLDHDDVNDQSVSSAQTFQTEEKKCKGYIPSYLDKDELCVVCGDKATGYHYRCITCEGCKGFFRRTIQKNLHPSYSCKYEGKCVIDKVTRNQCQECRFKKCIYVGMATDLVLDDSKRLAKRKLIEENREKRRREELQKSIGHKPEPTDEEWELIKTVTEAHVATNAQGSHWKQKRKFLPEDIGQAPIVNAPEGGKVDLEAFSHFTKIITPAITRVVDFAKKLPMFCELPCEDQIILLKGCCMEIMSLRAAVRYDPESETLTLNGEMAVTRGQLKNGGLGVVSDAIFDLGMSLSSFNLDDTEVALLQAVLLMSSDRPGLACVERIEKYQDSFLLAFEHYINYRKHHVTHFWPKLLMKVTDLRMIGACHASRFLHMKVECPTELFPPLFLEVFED
# Method in brief: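 Agonist activity was read as beta-lactamase CCF4 fluorescence (405 ex, 460/530 em), scaled between DMSO (0%) and 10 nM T3 (100%), then Hill-fitted for EC50 and efficacy. HEK 293 TR-UAS-bla cells in 2% charcoal/dextran FBS medium were exposed 18 h at 37 C.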
# [11] = qHTS assay for small molecule antagonists of retinoid X receptor alpha signaling (AID 588546; active means well fitted inhibition curve with a large enough effect in the signal ratio, with a control signal flat, not every such curve was filed as active; the % refers to the signal ratio;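 further: cells stimulated with 9-cis-retinoic acid as agonist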); conditions: HEK293T RXRa-UAS-bla, beta-lactamase ratio, antagonist mode; measured here: W530 green channel, cytotoxicity proxy
# Method in brief: (§2)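 Beta-lactamase reporter inhibition, read as CCF4 fluorescence ratio (ex 405, em 460/530 nm) after 2 h at RT. HEK293T UAS-bla cells, 2500/well, were stimulated with 9-cis-RA at 500 or 100 nM final alongside test compound for 18 h at 37 C.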
# [12] = target: Thyroid hormone receptor beta (Homo sapiens) (UniProt P10828); test: qHTS assay for small molecule antagonists of thyroid hormone receptor beta signaling (AID 588547; active means well fitted inhibition curve with a large enough effect in the signal ratio, with a control signal flat, not every such curve was filed as active; the % refers to the signal ratio;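 further: cells stimulated with 0.4 nM T3 agonist during compound exposure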); conditions: TR-UAS-bla HEK293, beta-lactamase ratio, antagonist mode, 18 h
# Method in brief: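 TR-UAS-bla GripTite HEK293 cells in 2% charcoal/dextran FBS medium were preincubated 4 h at 37 C, given compound (0.59 nM to 92 uM) plus 0.4 nM T3 (final) for 18 h, then CCF4 for 2 h at RT; Hill fit gave IC50.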
# [13] = target: Voltage-gated inwardly rectifying potassium channel KCNH2 (Homo sapiens) (UniProt Q12809); test: qHTS Assay for Small Molecule Inhibitors of the Human hERG Channel Activity (AID 588834; active means well fitted inhibition curve with a large enough effect;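 further: top concentration of the series differs between compounds; lower thallium flux fluorescence means stronger hERG block; nearly all actives have a fitted effect of over 50% in size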); conditions: U2OS BacMam hERG, FluxOR thallium flux fluorescence; series mostly up to 92.2 µM
# Sequence of Voltage-gated inwardly rectifying potassium channel KCNH2 (Homo sapiens) (Q12809 whole entry, looked up): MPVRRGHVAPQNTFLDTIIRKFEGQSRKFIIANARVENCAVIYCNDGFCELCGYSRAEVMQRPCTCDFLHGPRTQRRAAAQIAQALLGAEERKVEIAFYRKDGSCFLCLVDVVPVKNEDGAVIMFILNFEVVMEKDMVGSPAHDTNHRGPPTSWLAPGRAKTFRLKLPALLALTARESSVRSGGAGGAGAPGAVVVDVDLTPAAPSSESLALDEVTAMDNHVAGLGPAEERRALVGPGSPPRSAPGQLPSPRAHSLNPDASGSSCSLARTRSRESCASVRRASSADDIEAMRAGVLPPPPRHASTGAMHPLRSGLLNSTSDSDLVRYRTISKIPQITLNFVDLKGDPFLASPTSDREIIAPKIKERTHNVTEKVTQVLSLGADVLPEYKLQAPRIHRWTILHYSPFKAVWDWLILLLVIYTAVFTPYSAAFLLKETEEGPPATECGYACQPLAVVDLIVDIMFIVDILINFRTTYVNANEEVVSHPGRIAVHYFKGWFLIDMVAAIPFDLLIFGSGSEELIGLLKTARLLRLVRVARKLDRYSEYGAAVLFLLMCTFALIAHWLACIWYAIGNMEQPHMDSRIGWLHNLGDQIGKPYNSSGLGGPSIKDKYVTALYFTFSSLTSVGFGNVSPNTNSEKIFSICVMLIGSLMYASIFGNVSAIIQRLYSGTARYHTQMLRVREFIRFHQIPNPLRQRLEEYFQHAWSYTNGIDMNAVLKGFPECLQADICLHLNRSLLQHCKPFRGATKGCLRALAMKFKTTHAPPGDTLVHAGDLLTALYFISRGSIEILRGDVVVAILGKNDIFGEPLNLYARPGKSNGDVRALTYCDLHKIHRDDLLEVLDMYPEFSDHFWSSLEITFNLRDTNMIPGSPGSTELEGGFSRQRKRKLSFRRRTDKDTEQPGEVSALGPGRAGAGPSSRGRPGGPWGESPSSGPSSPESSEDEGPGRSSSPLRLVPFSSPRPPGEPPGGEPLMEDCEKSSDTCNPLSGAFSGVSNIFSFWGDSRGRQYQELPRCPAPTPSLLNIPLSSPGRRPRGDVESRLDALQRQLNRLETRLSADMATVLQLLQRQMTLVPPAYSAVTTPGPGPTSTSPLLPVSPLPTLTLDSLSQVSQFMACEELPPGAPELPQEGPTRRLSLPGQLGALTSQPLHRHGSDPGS
# Method in brief: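 Thallium serves as surrogate for K+ influx through BacMam-delivered hERG in U2OS cells. Compounds are added for about 10 minutes after dye loading; stimulation buffer then starts flux, monitored kinetically on FDSS.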
# [14] = qHTS assay for small molecule agonists of the antioxidant response element (ARE) signaling pathway (AID 651741; active means well fitted activation curve with a large enough effect in the signal ratio; the % refers to the signal ratio); conditions: HepG2 ARE-bla reporter, beta-lactamase FRET ratio, 16 h; series mostly up to 96 µM
# Method in brief: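 Beta-lactamase reporter expression driven by the antioxidant response element in HepG2 cells was detected by fluorescence with LiveBLAzer B/G FRET substrate (2 h, room temperature) following 16 h compound treatment at 37 C.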
# [15] = qHTS assay for small molecule activators of the p53 signaling pathway (AID 651743; active means well fitted activation curve with a large enough effect in the signal ratio, not every such curve was filed as active; the % refers to the signal ratio); conditions: HCT-116 p53RE-bla, beta-lactamase FRET ratio, 16 h; stronger effect = higher value
# Method in brief: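 Here HCT-116 cells with an integrated p53-responsive beta-lactamase gene were incubated with compounds (16 hours, 37 C) after a 5-hour plating period; beta-lactamase activity was detected as fluorescence intensity via B/G FRET substrate.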
# [16] = target: Retinoic acid receptor RXR-alpha (Homo sapiens) (UniProt P19793); test: qHTS assay for small molecule antagonists of retinoid X receptor alpha signaling (AID 588546); conditions: HEK293T RXRa-UAS-bla, beta-lactamase ratio, antagonist mode;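 further: cells stimulated with 9-cis-retinoic acid as agonist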
# Method in brief: as §2
# [17] = qHTS assay for small molecule activators of the nuclear factor-kappa B (NF-kB) signaling pathway (AID 651749; active means well fitted activation curve with a large enough effect in the signal ratio; the % refers to the signal ratio); conditions: NF-kB-bla ME-180 cells, beta-lactamase FRET ratio, 16 h; stronger effect = higher value
# Method in brief: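 Beta-lactamase reporter expression, controlled by NF-kB response elements in ME-180 cells, was quantified fluorometrically via FRET disruption; cells at 2,000/well had been incubated with 23 nL test compound for 16 hr.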
# [18] = qHTS assay for small molecule disruptors of the mitochondrial membrane potential - 1 hr assay (AID 651754); conditions: series mostly up to 92.2 µM; further: nearly all actives have a fitted effect of over 35% in size
# Method in brief: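 Read-out: dye fluorescence at 490 nm ex/535 nm em (monomers) and 540 nm ex/590 nm em (aggregates) in HepG2 cells. Compound exposure 1 hr at 37C, followed by 30 min dye loading.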
# [19] = target: Peroxisome proliferator-activated receptor gamma (Homo sapiens) (UniProt P37231); test: qHTS assay for small molecule antagonists of peroxisome proliferator-activated receptor gamma signaling (AID 588537; active means well fitted inhibition curve with a large enough effect in the signal ratio, with a control signal flat, not every such curve was filed as active; the % refers to the signal ratio;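 further: reporter cells co-stimulated with 50 nM rosiglitazone agonist during compound treatment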); conditions: HEK293 PPARg-UAS-bla, beta-lactamase ratio, antagonist mode; series mostly up to 76.8 µM
# Method in brief: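 HEK293 cells, PPAR-gamma-UAS-bla, 3000/well. Pre-incubation 6-6.5 h, 37 C. Compound titration with rosiglitazone 50 nM final, 16 h. CCF4 dye, 2 h RT, dual-emission fluorescence.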
Compound,activation [1],outcome [2],max response [3],Potency [4],outcome [5],outcome [6],outcome [7],max response [8],outcome [9],outcome [10],max response [11],activity change % (negative = inhibition) [12],Potency [13],Potency [14],activation [15],max response [16],activation [17],Potency [18],outcome [19]
Cc1cc(C)cc(O)c1,-1.28% (inactive),inactive,32.1%,inactive,inactive,inactive,inactive,0.806%,inactive,inactive,-5.75%,2.53% (inactive),inactive,inactive,-2.15% (inactive),–,–,–,–
C[C@@H]1O[C@@H](O[C@@H]2[C@@H](O)[C@H](OCCc3ccc(O)c(O)c3)O[C@H](CO[C@@H]3O[C@H](CO)[C@@H](O)[C@H](O)[C@H]3O)[C@H]2OC(=O)/C=C/c2ccc(O)c(O)c2)[C@H](O)[C@H](O)[C@H]1O,2.75% (inactive),inactive,20.8%,inactive,inactive,inactive,inactive,0.999%,inactive,–,-0.609%,4.68% (inactive),inactive,inactive,-0.671% (inactive),-6.94% (inactive),-0.414% (inactive),inactive,–
Fc1ccccc1,1.06% (inactive),inactive,0.384%,inactive,–,inactive,–,-11.1%,inactive,inactive,-11.6%,-5.64% (inactive),inactive,inactive,–,-5.23% (inactive),0.343% (inactive),inactive,–
Cc1ccc(N(C)C)cc1,-4.85% (inactive),inactive,17.3%,inactive,inactive,inactive,inactive,5.65%,inactive,–,-1.89%,13.9% (inactive),inactive,inactive,-2.63% (inactive),25.4% (inactive),-0.0617% (inactive),inactive,–
Cc1ccc(Cl)cc1N,-7.53% (inactive),inactive,-18.2%,–,inactive,inactive,inactive,3.01%,inactive,inactive,-7.87%,-4.43% (inactive),inactive,–,0.545% (inactive),–,0.369% (inactive),inactive,inactive
C1COC1,0.529% (inactive),inactive,-21%,–,inactive,inactive,inactive,-1.49%,inactive,inactive,-8.83%,14.8% (inactive),inactive,inactive,0.23% (inactive),0.231% (inactive),-0.645% (inactive),inactive,inactive
CCc1ccccc1,-5.09% (inactive),inactive,15%,inactive,inactive,inactive,inactive,10.6%,inactive,–,3.87%,–,inactive,–,–,1.68% (inactive),-1.59% (inactive),inactive,–
